CYP2C9 inhib: blocks human cytochrome P450 2C9 | inhibition, % at 5 µM | CYP2C9 Supersomes, luciferin-H conversion, luminescence | actives 20% (n = 96,000) | AID 777 | P11712;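 active means blocking of liver enzyme CYP2C9 beyond about 50% at 5 µM, limit read from the data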
Mac1 fbg inh: CD11b/CD18-fibrinogen binding inhibition | inhibition, % at 10 µM | AID 1497 | actives 0.54% (n = 93,000) | K562 CD11b/CD18 adhesion to fibrinogen, ATPlite luminescence; Mn2+ added to activate the integrin | P05107+P11215;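 active means primary inhibition of 50% or more at 10 µM, then 40% or more on retest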
CYP2C19 activ: activators of human cytochrome P450 2C19. P33261. recombinant CYP2C19, luciferin-H EGE luminescence; stronger effect = higher value; 0 = fully inhibited enzyme, 1 = untreated enzyme. activation factor at 5 µM. 96,000 tested, under 10 active. AID 1025;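 active means activation factor of at least 2 at 5 µM in the primary screen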;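 further: 0 = wells with 2.5 mM tranylcypromine and 1 = vehicle-only wells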
Target sequence (P33261 whole entry, looked up): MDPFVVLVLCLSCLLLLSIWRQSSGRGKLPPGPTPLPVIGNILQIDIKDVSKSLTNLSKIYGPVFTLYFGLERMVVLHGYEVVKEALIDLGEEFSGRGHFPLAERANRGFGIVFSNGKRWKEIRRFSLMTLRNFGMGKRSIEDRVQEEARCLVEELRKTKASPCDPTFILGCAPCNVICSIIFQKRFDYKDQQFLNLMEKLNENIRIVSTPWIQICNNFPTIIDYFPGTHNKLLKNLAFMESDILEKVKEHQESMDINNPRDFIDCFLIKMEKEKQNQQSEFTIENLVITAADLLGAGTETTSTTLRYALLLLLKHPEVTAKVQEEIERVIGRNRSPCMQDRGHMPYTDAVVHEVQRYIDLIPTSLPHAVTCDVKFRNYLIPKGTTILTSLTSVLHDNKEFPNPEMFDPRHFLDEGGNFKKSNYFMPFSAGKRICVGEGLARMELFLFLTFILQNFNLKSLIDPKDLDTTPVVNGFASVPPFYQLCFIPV
CYP2C19 inhib: blocks human cytochrome P450 2C19. inhibition, % at 5 µM. CYP2C19 Supersomes, luciferin-H EGE luminescence, 30 min. actives 21% (n = 96,000). AID 778. P33261;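 active means CYP2C19 inhibition above a set limit at 5 µM in the primary screen, cut at about 50% in these data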;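 further: plate controls were negative control wells for no effect and 2.5 mM tranylcypromine positive control for full effect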
Mac1 fbg enh: enhancers of human CD11b/CD18 binding to fibrinogen | P05107+P11215 | K562 CD11b/CD18 adhesion to fibrinogen, ATPlite luminescence | activation, % at 10 µM | actives 0.07% (n = 93,000) | AID 1499;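 active means 10 µM primary screen giving 50% or more activity, confirmed by 40% or more on retest at that dose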
CYP2C9 activ: CYP2C9 (human) activation; AID 1024; actives 1.4% (n = 96,000); P11712; recombinant CYP2C9, luciferin-H conversion, luminescence; stronger effect = higher value; factor 1 = untreated enzyme, 0 = blocked; activation factor at 5 µM;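 active means activation factor of 2 or more for CYP2C9 at a 5 µM dose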;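 further: 0 = sulfaphenazole-blocked wells and 1 = vehicle-only wells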
* = called active by the depositor; / = not tested or not shown. This is a sample that favours compounds with a hit; in the whole collection about 28% have one here.

SMILES | CYP2C9 inhib | Mac1 fbg inh | CYP2C19 activ | CYP2C19 inhib | Mac1 fbg enh | CYP2C9 activ
Nc1c(-c2ccc(Cl)cc2)cnc2ncnn12 | 12.5 | -4.5 | 0.6 | 37.7 | 2.2 | 0.9
O=C(NCc1ccco1)c1ccc(Br)s1 | 37.3 | 2.8 | 0.3 | 69.7* | -5.1 | 0.6
Nc1c(S(=O)(=O)c2cccs2)c2nc3ccccc3nc2n1/N=C/c1cccc(O)c1 | 80.5* | 2.6 | 0.6 | 42.1 | -1.2 | 0.2
O=C(c1ccco1)N1CCN(C(=O)C(Sc2ccccc2)c2ccccc2)CC1 (stereo not drawn) | 83.4* | 7.5 | 0.2 | 78.2* | 2.4 | 0.2
N#CC1=C(SCc2ccccc2Cl)NC(=O)C(C(N)=O)C1 (stereo not drawn) | -7.4 | -9.1 | 1.1 | -5.1 | -3.5 | 1.1
COc1ccc(CNCCNC(=O)c2ccco2)c(OC)c1OC | -2.9 | -10.5 | 1 | 4.6 | -4.2 | 1
CS(=O)(=O)N(CC(=O)NCc1ccncc1)c1cc(Cl)cc(Cl)c1 | 86.7* | 3.1 | 0 | 99.7* | -1.7 | 0.1
Cc1cccc(S(=O)(=O)c2c(N)n(/N=C/c3ccco3)c3nc4ccccc4nc23)c1 | 85.7* | 16.1 | 0.4 | 61.2* | 2.1 | 0.1
Clc1ccc(-n2cccc2/C=N/n2cnnc2)cc1 | 55.7* | 0.0 | 0.4 | 57.0* | -1.9 | 0.4
CCn1c(SCC(=O)c2cccs2)nnc1-c1cccs1 | 45.1 | 2.0 | 0 | 97.7* | -3.3 | 0.5
CNNC(=O)C(C)NC(=O)c1ccc(Br)cc1 (stereo not drawn) | -13.1 | -8.1 | 0.9 | 11.4 | 1.0 | 1.1
CO/C([O-])=N/c1c[n+](-c2ccc(Cl)cc2)no1 | 9.5 | -5.5 | 0.8 | 17.5 | -1.6 | 0.9
CCSc1nc(O)c(Cc2ccccc2)c(=O)[nH]1 | -28.4 | -17.6 | 1 | 1.5 | -0.4 | 1.3
Cc1ccc(S(=O)(=O)NC(=O)COc2ccccc2C(N)=O)cc1 | 49.4 | 3.6 | 0.9 | 14.5 | -5.8 | 0.5
Cc1cc(C)c2oc(-c3ccc(C)c(NC(=S)NC(=O)c4cccs4)c3)nc2c1 | 26.0 | / | 0.9 | 7.9 | / | 0.7
Cn1c(C(=O)N2CCc3ccccc3C2)cc2c(=O)n3ccccc3nc21 | 49.1 | / | 0.3 | 65.8* | / | 0.5
Cc1ccc(N=C(c2cccs2)N2CCOCC2)cc1 | 16.1 | 51.5 | 0.3 | 73.1* | -1.1 | 0.8
CCOC(=O)C1C(=O)C=C(/C=C/c2ccccc2)CC1c1ccc(Cl)cc1 (stereo not drawn) | 21.4 | 7.4 | 0.9 | 9.5 | 3.9 | 0.8
CCOC(=O)c1[nH]c2ccccc2c1N=CN(CC)CC | 4.9 | -17.2 | 1 | 0.7 | 1.5 | 1
CC1CN=C(c2cccn2Cc2ccc(F)cc2Cl)O1 (stereo not drawn) | 2.4 | / | 0.6 | 42.1 | / | 1
COc1cccc(N2CCN(C(=S)NCc3ccco3)CC2)c1 | 67.5* | / | 0.5 | 53.0* | / | 0.3
Cn1nc(-c2ccc(Cl)cc2)c2cc(C(=O)N3CCN(c4ccccn4)CC3)sc21 | 56.2* | 61.8* | 0.7 | 31.8 | 5.4 | 0.4
COc1ccc(/C=N\NC(=O)c2ccc(=O)[nH]n2)cc1O | / | -11.7 | / | / | 2.8 | /
Cc1cc(C)nc(SC(C(=O)O)c2ccccc2)n1 (stereo not drawn) | / | 1.3 | / | / | 2.7 | /
C=CCn1c(SCC(=O)Nc2c(C)n(C)n(-c3ccccc3)c2=O)nc2scc(-c3ccccc3)c2c1=O | 83.2* | 4.7 | 0.5 | 46.2 | -2.7 | 0.2
SMILES | CYP2C9 inhib | Mac1 fbg inh | CYP2C19 activ | CYP2C19 inhib | Mac1 fbg enh | CYP2C9 activ
COc1ccc(CC(=O)Nc2ccc(-c3nnc(-c4ccccc4)o3)cc2)cc1OC | 24.7 | 1.7 | 0.9 | 14.3 | 26.4 | 0.8
COC(=O)c1c(NC(=O)C2COc3ccccc3O2)sc2c1CCN(Cc1ccccc1)C2 (stereo not drawn) | / | -8.3 | / | / | 4.0 | /
CC(C)OC(=O)CSc1nnc(-c2ccccc2)n1N | 14.0 | 6.4 | 0.4 | 60.5* | -4.3 | 0.9
COc1ccc([C@@H]2[C@H]3C(=O)N(c4cccc(C(F)(F)F)c4)C(=O)[C@H]3ON2C)cc1 | 36.6 | -23.3 | 0.5 | 54.8* | -2.1 | 0.6
Cc1cc(C)n(C(=O)CNC(=O)c2ccc3c(c2)OCCO3)n1 | -13.5 | 30.5 | 0.8 | 23.2 | -2.4 | 1.1
CCOC(=O)N1CCC(N(C(=O)Nc2ccc(Cl)c(Cl)c2)C(C)CC)CC1 (stereo not drawn) | 84.5* | / | 0.1 | 88.9* | / | 0.2
O=C(Nc1ccc2c(c1)OCO2)C(c1ccccc1)N1CCN(C(=O)c2ccco2)CC1 (stereo not drawn) | 98.5* | 5.3 | 0.2 | 75.6* | -3.5 | 0
COc1cc(C)c(Cl)cc1S(=O)(=O)NCc1ccncc1 | 50.5* | 83.9* | 0 | 97.9* | -8.6 | 0.5
O=C(Nc1ccc(Cl)cc1Cl)c1n[nH]c(Cn2cncn2)n1 | 51.2* | -2.1 | 0.5 | 52.7* | 0.5 | 0.5
COc1ccc(-n2cnnc2SCc2csc(-c3ccccc3)n2)cc1 | 27.2 | 1.6 | 0.3 | 74.7* | 0.1 | 0.7
O=C(CSc1ccccn1)Nc1nc2ccc(Br)cc2s1 | 22.0 | / | 0.8 | 24.9 | / | 0.8
CC(=O)Nc1ccc(NC(=O)CSc2ccc(C)cc2)cc1 | 81.0* | 0.0 | 0.3 | 70.4* | -3.7 | 0.2
COc1cc(Cl)c(C)cc1NC(=O)CSc1ccc(C)cc1 | 11.3 | / | 0.9 | 9.1 | / | 0.9
Cc1cc(Br)cc(C)c1OCCCCN(C)C | 4.8 | / | 0.8 | 19.6 | / | 1
COc1ccc(C2SCCN2S(=O)(=O)c2ccc(F)cc2)cc1OC (stereo not drawn) | -81.6 | 2.0 | 0.4 | 55.8* | -6.9 | 1.8
c1ccc(-n2cnnc2SCc2nc3ccccc3s2)cc1 | 11.6 | -8.8 | 0.6 | 39.3 | 7.6 | 0.9
Cc1ccc(C)c(N2C(=O)CN=C2Nc2ccccc2Cl)c1 | 43.8 | -36.1 | 0.6 | 45.0 | 2.8 | 0.6

High-throughput results as filed in PubChem BioAssay.
